Only some compounds are listed: those with a hit (about 2.2% of all), similar ones and a draw of the others.
Rce1 inhib: yeast Rce1p protease inhibitors, primary screen, biochemical, fluorescence, cell-free homogeneous; CAAX prenyl protease 2 (Saccharomyces cerevisiae (strain ATCC 204508 / S288c)), Q03530; 290,000 compounds, 0.27% hits; yeast membranes, quenched prenylated peptide cleavage fluorescence; calls only; AID 2563, 2010;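 active = fall in fluorescence gain of 50% or more versus controls, with final raw signal at or below 3038400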
Target sequence (Q03530 whole entry, looked up): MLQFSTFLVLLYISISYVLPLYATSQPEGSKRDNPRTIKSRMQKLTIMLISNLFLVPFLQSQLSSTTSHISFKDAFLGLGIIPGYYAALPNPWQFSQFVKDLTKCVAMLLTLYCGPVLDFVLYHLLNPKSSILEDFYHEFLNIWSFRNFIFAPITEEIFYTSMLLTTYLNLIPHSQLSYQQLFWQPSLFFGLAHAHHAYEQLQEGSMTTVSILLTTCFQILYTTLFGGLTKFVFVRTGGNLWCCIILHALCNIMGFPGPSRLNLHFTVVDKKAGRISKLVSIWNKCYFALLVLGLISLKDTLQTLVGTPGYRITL
M18AAP inhibitor: PfM18AAP inhibitors, malaria aminopeptidase, primary screen, biochemical, QFRET, recombinant enzyme; M18 aspartyl aminopeptidase (Plasmodium falciparum 3D7); H-Glu-NHMec fluorogenic cleavage; inhibition, % at 7.35 µM; 290,000 compounds, 1.2% hits; AID 1822, 2009;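 active = inhibition above the campaign mean inhibition over all tested compounds plus 3 SD, cut at about 28% in these data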
PLCg1 inh: PLC-gamma1 enzyme inhibitors, primary screen, biochemical, fluorescence, purified enzyme; 1-phosphatidylinositol 4,5-bisphosphate phosphodiesterase gamma-1 (Homo sapiens), P19174; fluorogenic substrate; inhibition, % at 12.2 µM; 370,000 compounds, 0.84% hits; in the data active = inhibition above about 9.5%
NPR1 activator: GC-A stimulated cGMP production enhancers – HEK293 GC-A cells, cGMP TR-FRET, EC30 ANP, primary screen. activation, % at 10 µM. 370,000 compounds, 0.14% hits. Atrial natriuretic peptide receptor 1 (Homo sapiens), P16066. 0% at EC30 ANP, 100% saturating ANP. AID 1671463, 2021; in the data active = activation above about 40%
PLCb3 inh: human PLC-beta3 inhibitors, primary screen, biochemical, fluorescence. 1-phosphatidylinositol 4,5-bisphosphate phosphodiesterase beta-3 (Homo sapiens), Q01970. Purified PLC-beta3, fluorogenic substrate. inhibition, % at 12.2 µM. 370,000 compounds, 0.18% hits; in the data active = inhibition above about 11%
GC-B act: human GC-B receptor activators, primary screen, HEK293 GC-B cells, cGMP TR-FRET, EC30 CNP; Atrial natriuretic peptide receptor 2 (Homo sapiens), P20594; 0% at EC30 CNP, 100% saturating CNP; activation, % at 10 µM; 370,000 compounds, 0.11% hits;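 active = activation at 10 µM reaching about 35% in either raw or pattern-adjusted values, limit read from the data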
Of the large screens only hits and unclear results are named; the others gave an inactive call.

NNc1nc2c(F)cccc2s1	M18AAP inhibitor 30
O=C(CCCCn1cnc2c(=S)nc[nH]c21)Nc1ccc(C(=O)O)cc1	none (no result: Rce1 inhib, M18AAP inhibitor)
O=C(O)CCC(=O)Nc1sc2c(c1C(=O)Nc1cccc3ccccc13)CCCCC2	M18AAP inhibitor 30
CN(C)c1ccc(NC(=O)CSc2nnc(-c3ccco3)c(-c3ccco3)n2)cc1	M18AAP inhibitor 31
Nn1c(-c2ccco2)n[nH]c1=S	M18AAP inhibitor 29
Cc1ccc2nc(C)cc(N/N=C/c3ccccc3O)c2c1	none
Cc1ccc(N2CCN(/N=C\c3cccnc3)CC2)cc1	none (no result: Rce1 inhib, M18AAP inhibitor)
CC1(C)CC(=O)C=C(Nc2ccccc2NC(=O)c2cc(Cl)ccc2F)C1	none (no result: Rce1 inhib, M18AAP inhibitor)
COc1cc(C(C[N+](=O)[O-])c2c(-c3ccccc3)cc3ccccn23)cc(OC)c1OC (stereo not given)	none
O=c1c(-c2ccccc2)coc2c(CN3CCCC3)c(O)ccc12	Rce1 inhib active
Cc1ccc(S(=O)(=O)N2CCCC2C(=O)N2CCN(c3ccccc3)CC2)cc1 (stereo not given)	none (no result: Rce1 inhib, M18AAP inhibitor)
COc1cc(-c2c(C#N)c(N)nc3c2c(C)nn3-c2ccc(C)c(C)c2)cc(OC)c1OC	Rce1 inhib active
Cc1cccc(OCCCN2CCC(C(O)(c3ccccc3)c3ccccc3)CC2)c1	none (no result: Rce1 inhib, M18AAP inhibitor)
CCOC(=O)N1CCN(C(=O)C[C@H]2C[C@@]3(C(=O)OC)C(=C[C@H](C(C)C)O[C@@H]3C3CC3)N(Cc3ccc4c(c3)OCO4)C2=O)CC1	none (no result: Rce1 inhib, M18AAP inhibitor)
CCN(C(=O)COC(=O)c1cc(-c2cccs2)nc2ccccc12)C1CCS(=O)(=O)C1 (stereo not given)	Rce1 inhib active
COc1cc(-c2nc(C(=O)NCC3CCCO3)cc3c2[nH]c2ccccc23)cc(OC)c1OC (stereo not given)	NPR1 activator 53, GC-B act 59
Cn1c(=O)c2c(ncn2CCC(=O)N/N=C/c2ccncc2)n(C)c1=O	none
O=C(C1CCCN1S(=O)(=O)c1ccc([N+](=O)[O-])cc1)N1CCc2ccccc2C1 (stereo not given)	none (no result: Rce1 inhib, M18AAP inhibitor)
COc1ccc(NC(C)=O)c2nc(C)c(C)nc12	none
COC(C/C=C/[C@H](O)[C@H](C)OCc1ccccc1)OC	Rce1 inhib active (no result: M18AAP inhibitor)
CCCCc1nc(SCC(=O)Nc2nnc(CCCC)s2)n[nH]1	none
CN1CCN(c2ccc(-c3csc(N4CCC(C(N)=O)CC4)n3)cc2)CC1	none (no result: Rce1 inhib, M18AAP inhibitor)
Cc1ccc(OCc2nnc(N)s2)cc1	none
CN(C(=O)c1ccccc1OCC(=O)Nc1ccc(Br)cc1)c1ccccc1	none (no result: Rce1 inhib, M18AAP inhibitor)
CSc1nc(=S)cc(C)[nH]1	M18AAP inhibitor 43
O=C(Nc1ccc(F)cc1)OCCCN1C(=O)CCC12CCCCC2	none (no result: Rce1 inhib, M18AAP inhibitor)
CC1(C)N=C(N)N=C(N)N1c1ccc(CCCCc2ccccc2)cc1	PLCg1 inh 11 (no result: Rce1 inhib, M18AAP inhibitor)
Cc1ccc(CN2C(C(=O)NC3CCCC3)CSCCS2(=O)=O)cc1 (stereo not given)	none (no result: Rce1 inhib, M18AAP inhibitor)
O=C(O)c1ccccc1NCCO	Rce1 inhib active
Cc1cc([N+](=O)[O-])nn1CCCC(=O)Nc1cc(Oc2ccccc2)cc([N+](=O)[O-])c1	none
Cc1ccc(/C=c2\sc3n(c2=O)CN(c2ccc(Br)cc2)CN=3)o1	M18AAP inhibitor 29
COc1cccc2c(=O)c(C(=O)O)c[nH]c12	Rce1 inhib active
Nc1c2c(nc3ccc(Br)cc13)N(c1ccccc1)CC2	none (no result: Rce1 inhib)
O=C(Oc1cccc2c(O)cccc12)c1ccccc1Cl	none (no result: Rce1 inhib, M18AAP inhibitor)
CN(C)CCCN1C(=O)c2cc3ccccc3cc2C1=O	none
COc1ccccc1NC(=O)COc1ccc(/C=N/NC(=O)CSCc2cc(C)cc(C)c2)cc1	none
O=C(COc1ccc(Cl)cc1)NNC(=O)CSc1nncs1	M18AAP inhibitor 29
C/C(CC(=O)NCc1ccco1)=N\NC(=O)CC#N	M18AAP inhibitor 30
CCCCn1c(=O)[nH]c(=O)c2c1nc(-c1ccc(OCCC)c(OCC)c1)n2C	none
CNC(=O)c1c(NC(=O)c2ccc(S(=O)(=O)N3CC(C)OC(C)C3)cc2)sc2c1CCN(C(C)C)C2 (stereo not given)	none
CCCC1CCC2(CC1)CCC2OC(=S)Nc1ccccc1Cl (stereo not given)	none (no result: Rce1 inhib, M18AAP inhibitor)
N/C(=N\OC(=O)c1ccc(Cl)c([N+](=O)[O-])c1)c1ccccn1	none
COc1cccc(NC(=O)CSc2nnc(-c3ccco3)c(-c3ccco3)n2)c1	none
Cc1ccc(S(=O)(=O)NNC(=O)c2cccc(O)c2)cc1	M18AAP inhibitor 30
CSc1ccc(CNC(=O)C2(C)CCCN(C(C)=O)C2)cc1 (stereo not given)	PLCb3 inh 11 (no result: Rce1 inhib, M18AAP inhibitor)
CCN1C(=S)N[C@@H](c2ccccc2)C(C(=O)OC)=C1C	GC-B act 46
O=C(NNS(=O)(=O)c1ccc(F)cc1)c1cccc(O)c1	none
Cc1cc(O)cc(C)c1Cl	none (no result: M18AAP inhibitor)
COc1cccc2c(=O)c(C(=O)NCCc3ccccc3)c[nH]c12	none (no result: Rce1 inhib, M18AAP inhibitor)
CC1=C(C#N)C(=O)N(C2CCS(=O)(=O)C2)C(=O)/C1=C\c1ccc(C)o1 (stereo not given)	M18AAP inhibitor 30.1 (no result: PLCg1 inh, NPR1 activator, PLCb3 inh, GC-B act)
CCOc1ccc(S(N)(=O)=O)cc1-c1nc2c(C(C)(C)C)nn(C)c2c(=O)[nH]1	NPR1 activator 51.8, GC-B act 61.5
CC(C)CNc1ncnc2c1sc1nc(N3CCOCC3)c3c(c12)CC(C)(C)OC3	NPR1 activator 42, GC-B act 39
O=C1CSC(=S)N1c1ccc(F)c(Cl)c1	M18AAP inhibitor 28
O=C(C1=C[C@@H](C2CC2)C[C@@H](OCc2ccc(CO)cc2)O1)N1CCN(Cc2ccccc2)CC1	Rce1 inhib active
O=C(O)c1ccc(CN(c2ccccn2)S(=O)(=O)c2ccccc2)cc1	Rce1 inhib active
CCOC(=O)C1CCCN(C(=O)/C(=C/c2ccco2)NC(=O)c2ccccc2)C1 (stereo not given)	M18AAP inhibitor 30
COCCCN1C(=O)[C@H](CC(=O)NCCCN2CCCC2=O)[C@]2(C(=O)OC)CCCCC=C12	none (no result: Rce1 inhib, M18AAP inhibitor)
CN1C[C@]2(C=C3CCCCC3n3c(=O)n(-c4ccccc4)c(=O)n32)N(C(=O)OCc2ccccc2)C1=NC(=O)c1ccccc1 (stereo not given in full)	none (no result: Rce1 inhib, M18AAP inhibitor)
Oc1ccc(-c2csc(Nc3ncccn3)n2)c(O)c1	none
Cc1ccc(C2C3=C(CC(C)(C)CC3=O)Nc3n[nH]c(C)c32)cc1 (stereo not given)	none
COc1ccc(-n2c(COc3cccc4ccccc34)nnc2SCC#N)cc1	M18AAP inhibitor 29.2 (no result: Rce1 inhib)
CN1/C(=C/C(=O)c2ccc(Cl)cc2)Sc2cc3c(cc21)OCO3	M18AAP inhibitor 32
CC(C)c1ccc(NC(=O)COc2nncc3ccccc23)cc1	Rce1 inhib active
Cc1cccc2cc(C3CC(c4cccs4)=NN3C(=O)CCC(=O)O)c(Cl)nc12 (stereo not given)	none
CCCCSc1nc2c([nH]1)c(=S)n(C)c(=O)n2C	GC-B act 37 (no result: Rce1 inhib, M18AAP inhibitor)

Compound activity deposited in PubChem by several laboratories.
